Drawing on PubChem BioAssay (EPA / NIEHS), this text covers outcome and AC50 for ten compounds.

Records with an inconclusive call do not appear. Active and inactive are the calls of the source. How the source made its calls, unless noted: active means hit-call score of the fitted dose curve at least 0.9, where 1 is the maximum; inconclusive means response in the unintended direction; inactive means score below 0.9.

Test [1] in a line: Tanguay_ZF_120hpf_TR_legacy: (Legacy) Oregon State University Tanguay Lab 120 Hour Post-fertilization zebrafish Assay for Touch Response (AID 2283667). The essentials: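 Binary touch-response endpoint in larvae at 120 hpf after static waterborne exposure from embryo stage (28°C, 0.64% DMSO vehicle, 5 uM trimethyltin chloride as positive control); embryos dead at 24 or 120 hpf excluded; fitted as gain versus DMSO.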

Read-out in test [2]: Cytochrome P450 (CYP24A1_1), CYP24A1 (gene 1591)
Nature of the test: LTEA_HepaRG_CYP24A1_1: Life Technologies and Expression Analysis (LTEA) Assay for Cytochrome P450 (CYP24A1_1) using HepaRG (AID 2283671; active means hit-call score of the fitted dose curve at least 0.9, where 1 is the maximum; inactive means score below 0.9). The following applies: mRNA level, 48 h; actives raise or lower the signal. In short, it runs like this: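 Differentiated human HepaRG cells were exposed in duplicate for 48 h in serum-free induction medium to eight concentrations (top 100 uM, half-log steps, 0.5% DMSO). CYP24A1 mRNA was quantified by TaqMan qRT-PCR, normalized to ACTB, GAPDH and POLR2A, and fitted bidirectionally versus DMSO.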

A short description of test [3]: CEETOX_H295R_MTT_cell_viability: Viability Assessment in the CeeTox HT-H295R MTT Assay (AID 2283718; active means hit-call score of the fitted dose curve at least 0.9, where 1 is the maximum; inactive means score below 0.9). The essentials: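 MTT reduction (0.5 mg/ml, 4 h at 37 C; absorbance at 570 and 650 nm) gave viability as background-corrected percent change versus controls. H295R cells had 48 h forskolin (10 uM) prestimulation, then 48 h chemical exposure at 0.1% DMSO.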
Test [4] can be described thus: Tanguay_ZF_120hpf_ActivityScore_legacy: (Legacy) Oregon State University Tanguay Lab 120 Hour Post-fertilization zebrafish Assay Score for Activity (AID 2283742).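 On AC50: dechorionated Tropical 5D wild-type zebrafish embryos held singly per well.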 The essentials: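 Binary scoring of mortality and morphology by brightfield at 24 and 120 hpf, summarised into one activity score from 18 components relative to DMSO. Wild-type Tropical 5D zebrafish, chorion removed at 4 hpf, static exposure 6–120 hpf, 28 °C.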

A short description of test [5]: CCTE_Simmons_CellTiterGLO_HEK293T: Viability Assessment in CCTE's Assays for Thyroperoxidase (TPO) Inhibition, Simmons Lab (AID 2283665).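 On AC50: cells exposed to compound for 24 h before readout; actives reduce ATP signal below DMSO vehicle meaning cytotoxicity.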 The essentials: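 Luminescent ATP readout (CellTiter-Glo, 20 min at room temperature) after 24 hr exposure of HEK293T cells to 5 nM–87.5 uM final compound; signal loss relative to DMSO vehicle indicated cytotoxicity; dichlone titrated as positive control.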
A general note: ATP-based viability assays read luminescence as a measure of living cells.

A short description of test [6]: CCTE_Padilla_ZF_144hpf_TERATOSCORE: (Legacy) CCTE's 144 Hour Post-fertilization zebrafish Assay Teratoscore, Padilla Lab (AID 2283679; active means hit-call score of the fitted dose curve at least 0.9, where 1 is the maximum; inactive means score below 0.9;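 further: zebrafish embryos with chorions exposed by immersion from 6-8 hpf to 5 dpf with daily renewal; teratogenicity score from eye scoring of death hatching and malformations at 144 hpf; higher score means more developmental defects relative to DMSO baseline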). The essentials:
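Larvae scored by eye at 144 hpf for death, hatching and malformations after a day in clean Hanks'. Before that, daily-renewed exposure at 80 uM (0.4% DMSO, 26C) from roughly 6-8 hpf through 5 dpf, 4 embryos per chemical.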

Test [7] deals with Luciferin 4-monooxygenase (Photinus pyralis) (UniProt P08659). As to the kind of experiment: CCTE_Simmons_QuantiLum_inhib_2: CCTE's Firefly Luciferase Inhibition Assay, Simmons Lab (AID 2283767).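 On AC50: potency for inhibitors that lower luciferase luminescence relative to DMSO.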 In short, it runs like this:
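Cell-free QuantiLum luciferase, 5 ng/well; compounds 5 nM–87.5 uM final, 8 conc, 0.5% DMSO; 30 min, 37C, dark. Detection reagent (150 uM D-luciferin, 147 uM dATP, CoA, DTT, pH 7.8 final) injected per well, kinetic luminescence. Triplicate biological replicates.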

Test [8] in a line: ACEA_AR_agonist_AUC_viability: ACEA Biosciences xCELLigence Real-Time Cell Analysis on Androgen Receptor Agonism for Viability (AID 2283775).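 On AC50: viability read 80 hours after compound addition.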 The essentials:
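Viability endpoint from xCELLigence impedance in 22Rv1 prostate cells at 80 h. Eight-point series, 100 uM maximum final.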

A short description of test [9]: ACEA_AR_antagonist_AUC_viability: ACEA Biosciences xCELLigence Real-Time Cell Analysis on Androgen Receptor Antagonism for Viability (AID 2283776).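 Further: 22Rv1 human prostate cancer cells growing on impedance electrode plates; hits lower the growth signal relative to DMSO meaning cytotoxicity.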 In short, it runs like this: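 Impedance read-out (RT-CES): area under growth curve at 80 h post-dose, loss of signal scored vs DMSO baseline. 22Rv1 cells; 8-pt 1:4 series, top 100 uM final, ≤0.5% DMSO; biological duplicate.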

A short description of test [10]: ACEA_ER_AUC_viability: ACEA Biosciences xCELLigence Real-Time Cell Analysis on Estrogen Receptor Agonism for Viability (AID 2283782).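 Further: hit means loss of impedance signal meaning reduced cell growth or viability.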 In short, it runs like this:
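Viability endpoint: reduced impedance area under the curve relative to DMSO, recorded by real-time electrode sensing over ~80 h of continuous exposure. Duplicate plates of T47D in hormone-depleted medium; eight concentrations, 1:4 dilutions, 100 uM maximum.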

Test [11] is described as follows: STM_H9_OrnithineISnorm_perc: Stemina devTOX quickPredict H9 human embryonic stem cell (hESC)-based Assay for Ornithine (ORN) Metabolite Biomarker, Normalized (AID 2283712; active means hit-call score of the fitted dose curve at least 0.9, where 1 is the maximum; inactive means score below 0.9;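 further: ornithine released into spent medium during last day measured by mass spectrometry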). In short, it runs like this:
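UPLC-HRMS readout: endogenous ornithine EIC area / 13C-ORN internal standard, then % of 0.1% DMSO median. H9 hESCs (pluripotent), 72h exposure, re-dosed with fresh media q24h; last 24-h spent media, deproteinized in 40% acetonitrile.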

The nature of test [12]: STM_H9_CystineISnorm_perc: Stemina devTOX quickPredict H9 human embryonic stem cell (hESC)-based Assay for Cystine (CYSS) Metabolite Biomarker, Normalized (AID 2283713; active means hit-call score of the fitted dose curve at least 0.9, where 1 is the maximum; inactive means score below 0.9). In short, it runs like this: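 UPLC-HRMS read-out: endogenous cystine peak area in spent medium, normalized to isotope-labeled internal standard and to median of 0.1% DMSO controls. Pluripotent H9 cells, 72h exposure, daily medium/compound replenishment; medium from last 24h sampled.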

A short description of test [13]: STM_H9_OrnCyssISnorm_ratio: Stemina devTOX quickPredict H9 human embryonic stem cell (hESC)-based Assay for Ornithine (ORN):Cystine (CYSS) Ratio (AID 2283714). In short, it runs like this:
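Ratio of internal-standard-normalized ornithine to cystine, measured by UPLC-HRMS in spent media from the last 24 h. H9 cells kept pluripotent, dosed 72 h with daily media and compound renewal; DMSO 0.1% serves as baseline.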

Test [14] has as its system Thyroperoxidase (TPO), gene 445522. Nature of the test: CCTE_Simmons_GUA_TPO: CCTE's Guaiacol Assay for Thyroperoxidase (TPO) Inhibition, Simmons Lab (AID 2283750). In short, it runs like this:
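Porcine thyroid microsomes (25 ug) in 200mM potassium phosphate, preincubated 30 s at 37C with compound (8 concentrations, 5 nM–87.5 uM) and 35mM guaiacol; 1mM H2O2 starts reaction. Absorbance change at 450nm over first 80 s; loss of signal versus DMSO, three replicates.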

Test [15] in a line: STM_H9_NormalizedViability: Cytotoxicity Assessment at 120 hours in the Stemina devTOX quickPredict H9 human embryonic stem cell (hESC)-based Assay (AID 2283784). In short, it runs like this:
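CellTiter-Fluor RFU, background-subtracted, expressed relative to 0.1% DMSO neutral control by plate. Pluripotent H9 cells; treatment with daily re-dosing. Plates carried 1uM methotrexate (positive) and 5 nM methotrexate (negative) references.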

The target in another test is AR (gene 367) (UniProt P10275). Nature of the test: ACEA_AR_agonist_80hr: ACEA Biosciences xCELLigence Real-Time Cell Analysis on Androgen Receptor Agonism for Proliferation (AID 2283783).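 Further: hits increase impedance growth signal above DMSO baseline.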 In short, it runs like this: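 Eight concentrations, 1:4 serial dilution from a 100 uM final top, in biological duplicate. Impedance-based real-time growth of 22Rv1 cells after overnight baseline, recorded hourly and read at 80 hours. Controls: testosterone, MG132, assay media.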
Chain of AR (gene 367) (P10275 whole entry, looked up): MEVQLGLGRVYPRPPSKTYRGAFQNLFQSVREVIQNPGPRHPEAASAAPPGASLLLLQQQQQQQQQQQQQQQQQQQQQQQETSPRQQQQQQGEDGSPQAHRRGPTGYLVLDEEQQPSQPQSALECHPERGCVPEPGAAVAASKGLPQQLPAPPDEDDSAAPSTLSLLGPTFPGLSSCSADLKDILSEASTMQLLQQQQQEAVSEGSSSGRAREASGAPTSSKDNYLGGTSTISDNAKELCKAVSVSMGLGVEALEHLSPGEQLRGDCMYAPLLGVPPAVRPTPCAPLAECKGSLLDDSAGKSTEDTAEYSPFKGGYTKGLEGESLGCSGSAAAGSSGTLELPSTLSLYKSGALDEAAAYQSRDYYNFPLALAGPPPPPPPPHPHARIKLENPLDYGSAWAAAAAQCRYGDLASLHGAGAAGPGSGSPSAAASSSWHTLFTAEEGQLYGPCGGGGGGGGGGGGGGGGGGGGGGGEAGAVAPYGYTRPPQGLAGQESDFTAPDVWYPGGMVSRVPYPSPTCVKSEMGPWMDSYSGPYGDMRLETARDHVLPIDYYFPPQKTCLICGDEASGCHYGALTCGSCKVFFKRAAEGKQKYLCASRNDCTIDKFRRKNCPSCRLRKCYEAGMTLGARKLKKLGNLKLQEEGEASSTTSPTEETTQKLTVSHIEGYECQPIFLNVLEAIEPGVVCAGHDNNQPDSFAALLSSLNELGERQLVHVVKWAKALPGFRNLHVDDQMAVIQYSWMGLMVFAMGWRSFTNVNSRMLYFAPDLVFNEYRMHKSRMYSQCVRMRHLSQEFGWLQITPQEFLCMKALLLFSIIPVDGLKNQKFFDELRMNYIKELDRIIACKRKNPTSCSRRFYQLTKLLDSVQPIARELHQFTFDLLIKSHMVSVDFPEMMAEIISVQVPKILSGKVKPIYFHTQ

Chain of Luciferin 4-monooxygenase (Photinus pyralis) (P08659 whole entry, looked up): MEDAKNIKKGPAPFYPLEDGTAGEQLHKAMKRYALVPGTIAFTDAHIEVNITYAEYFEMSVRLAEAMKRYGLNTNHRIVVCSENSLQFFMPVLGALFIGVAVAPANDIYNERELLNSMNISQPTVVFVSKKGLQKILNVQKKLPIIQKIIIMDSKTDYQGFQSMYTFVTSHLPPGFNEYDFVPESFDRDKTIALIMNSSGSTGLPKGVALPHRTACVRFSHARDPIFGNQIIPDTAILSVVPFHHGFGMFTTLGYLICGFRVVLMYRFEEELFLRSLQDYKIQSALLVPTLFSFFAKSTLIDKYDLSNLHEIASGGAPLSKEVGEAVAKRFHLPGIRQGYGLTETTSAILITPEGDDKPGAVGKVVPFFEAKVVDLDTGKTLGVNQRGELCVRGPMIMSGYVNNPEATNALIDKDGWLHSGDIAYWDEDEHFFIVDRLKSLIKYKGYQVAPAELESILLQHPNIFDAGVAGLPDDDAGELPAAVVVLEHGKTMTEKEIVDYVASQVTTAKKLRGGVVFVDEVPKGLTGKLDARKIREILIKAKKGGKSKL

Consider `Cc1cc(C)cc(C)c1`, for which the compound was classed as inactive in [1], in test [2], in [3] and in test [4].
Regarding `O=C(O)C1(c2ccc3c(c2)OC[C@H](Cc2ccc(-c4ccccc4)cc2)[C@H]3O)CCCC1`, the AC50 was 13.3 µM (active) in test [5]; 13.5 µM (active) in test [6]; 85.2 µM (active) in [7]; 34.6 µM (active) in test [8]; 78.3 µM (active) in test [10]. For the same compound, the compound was called inactive in [1], in [4] and in [9].
As to `CN(C)C(=S)S`, the AC50 is 8.68 µM (active) in test [5]; 12.4 µM (active) in test [6]; 66.3 µM (active) in test [11]; 75.9 µM (active) in test [12]; 71.7 µM (active) in [13]; 0.00103 µM (active) in [4]. Further, the AC50 in [14] is 250 µM (active); in [15], 29.2 µM (active). The compound was called inactive in test [1], in test [3], in test [7], in test [8] and in test [9].
`O=C(CBr)c1ccc(O)cc1`: the result in test [5], in test [7] and in test [9] was inactive.
Take `CC(C)(C)c1ccccc1O`: the AC50 in test [5] was 55.4 µM (active). In addition, the compound was called inactive in test [3], in [4], in [7], in test [8] and in test [9].
As to `O=S1(=O)OC(c2cc(Br)c(O)c(Br)c2)(c2cc(Br)c(O)c(Br)c2)c2ccccc21`, the AC50 in [5] is 11.1 µM (active); in test [7] it was 32.1 µM (active). For the same compound, the result (in [9]; in test [10]; with AR (gene 367)) was inactive.
Take `COC(=O)Nc1cccc(OC(=O)Nc2cccc(C)c2)c1`: the call in [5], in test [3] and in test [9] was inactive. In test [7], the AC50 is 9.99 µM (active).
Turning to `O=[N+]([O-])c1ccc(Cl)c([N+](=O)[O-])c1`, the AC50 in [13] was 13.2 µM (active); in test [8], 22.3 µM (active); in [10], 1.55 µM (active); in test [15], 16.5 µM (active). Further, the compound was classed as inactive with AR (gene 367).
For the compound `CCOP(=S)(OCC)SCS(=O)(=O)C(C)(C)C`, the compound was called inactive in [5], in test [7] and in test [10].
With `OCCN(CCO)CCO`, the AC50 in test [11] was 0.0236 µM (active). Moreover, the outcome in test [12], in [13], in test [4], in test [9] and in [15] was inactive.

One may read the AC50 as the concentration giving half of the maximal activity seen.
